Results on 51 compounds are retold here after ChEMBL document CHEMBL4513216, “Probing the Open Global Health Chemical Diversity Library for Multistage-Active Starting Points for Next-Generation Antimalarials” (ACS Infect Dis, 2020).

In all, about 69,000 compounds went through this assay and about 8,600 (12%) showed an effect of 50% or more. Shown is part of a subset that was picked to be rich in strong results.

The experiment concerns Plasmodium berghei. Description: Screen against P. berghei liver stage (PbLuc), transformed with Luciferase, at 10uM. Format: functional, HepG2. Conditions: tested at 10 uM.
As to `CCN1C[C@@H]2CN(C(=O)NCc3ccccc3)CCC[C@]2(C(=O)O)C1`, the INHIBITION was 31.4%.

Take `O=C(NCCO)C1(Cc2ccccc2-c2cccnc2)CCOCC1`: the INHIBITION is reported as -43%. Consider `CCN1CCCC1CNCc1cc2cc(C)c(C)cc2[nH]c1=O` (stereo unspecified), for which the INHIBITION is given as -29.9%. Take `Cc1oc(C(C)C)cc1C(=O)N1CCN(c2cnn(C)c(=O)c2)CC1`: the INHIBITION stood at 51.1%. Under `Cc1cnc(-c2nc(O)c3c(n2)CN(C(=O)C2CC2)CC3)cn1` stands 9.98%; under `CCNC(=O)C(C)NC(=O)Nc1ccccc1Cl` (stereo unspecified), 62.9%. Under `Cc1ccccc1CC(=O)N1C[C@@H]2COC[C@]2(CN(C)C)C1` stands 20.5%. Under `CN1CC(c2ccccc2)CC12CCN(C(=O)c1c(Cl)cnn1C)CC2` (stereo unspecified) stands 55.1%. Take `O=C(CC1CN(Cc2ccccc2)CCO1)NC1CCCC1` (stereo unspecified): the INHIBITION amounted to -15.8%.

Take `CCc1cnccc1C(=O)NC1CCN(C(=O)OC)CC1`: the INHIBITION is given as -7.16%.

For `Cc1ccc(C(=O)O)cc1CNC(=O)CN1CC(C)(C)[C@@](C)(O)C1`, the INHIBITION worked out at 28.7%. Then `Cc1nc(C2CCCN(C(=O)c3cc4c(s3)CCCC4)C2)no1` (stereo unspecified), with 11.2%. Then `CS(=O)(=O)NCc1nnc2n1CCN(Cc1nccs1)C2`, with 18.3%. Under `O=C(CCc1ccncc1)NCc1csc(Br)c1` stands -6.14%. Regarding `Cn1nc(C2CCN(C(=O)CN3CCCCC3)CC2)c2cccnc21`, the INHIBITION came to 23.2%. Then `Cc1cc2nc(C(C)C)cc(NCC(c3ccccn3)N(C)C)n2n1` (stereo unspecified), with 28%; and `OC1(CNCCc2csc(-c3ncccn3)n2)CCNC1` (stereo unspecified), with 39.3%.

For `CN(Cc1ccc2c(c1)OCO2)C(=O)NCCc1cnn(C)c1`, the INHIBITION came out at 28.15%. Then `Cn1cc(CN2CCn3cc(Cn4cccn4)nc3C2)cn1`, with -6.23%; and `Cc1ccc(CN2CCC3(CC2)CC(CC(=O)NC(C)C)CO3)s1` (stereo unspecified), with -62.7%; and `CN1CCN(C(CNC(=O)CCn2cccn2)c2cccs2)CC1` (stereo unspecified), with 31.2%.

For `CCn1nc(C)c2c1cnn2CCNS(=O)(=O)Cc1ccccc1`, the INHIBITION is given as 47.4%. As to `CCOC(=O)C1(Cc2cccc(OC)c2)CCCN(Cc2ncc[nH]2)C1` (stereo unspecified), the INHIBITION worked out at 41.2%. Under `Cc1cc(F)cc(S(=O)(=O)NC(=O)CCc2cncc(F)c2)c1` stands 38.9%.

For `CNC(=O)c1ccc(CN(C(=O)c2scnc2C)C2CC2)cc1`, the INHIBITION came to 6.92%. In the case of `Cn1c(C2CC2)nc2cc(NC(=O)C3CCOC3)ccc21` (stereo unspecified), the INHIBITION is given as -5.69%. Consider `O=C(Nc1ccncc1)NC1CCN(c2ccccc2Cl)C1=O` (stereo unspecified), for which the INHIBITION is recorded as 50.8%. Under `O=C(COCC1CC1)N1CCSCC1` stands 64.9%. Under `CCS(=O)(=O)N1C[C@@H](c2ccccc2)[C@@]2(CCNC2=O)C1` stands 48.4%. On to `COc1cccc(Nc2nc(C3CCNCC3)c3ccccn23)c1`, for which the INHIBITION was 9.6%. Then `Cc1cc(-c2cnn(CCNC(=O)Cc3ccccn3)c2C2CC2)on1`, with 60.4%; and `COc1cc2c(cc1CNCc1ccnc(-n3cccn3)c1)OC(C)C2` (stereo unspecified), with 67.8%; and `COc1c(C(=O)NCc2cnn(C)c2C)nnn1Cc1ccccc1`, with 40.8%.

Turning to `Cc1cccc(CN2C[C@@H]3OCCN(c4ccnc(N(C)C)n4)[C@@H]3C2)c1`, the INHIBITION is on record as 77.5%. Then `CC(C)c1nc(C2CCCN(C(=O)c3cccc4c3OCO4)C2)no1` (stereo unspecified), with 42%.

Turning to `Cc1nn(C)c(N(C)C)c1CNC(C)COc1ccc(F)cc1F` (stereo unspecified), the INHIBITION is -41.6%. As to `COc1ccc(CN(C)[C@@H]2CN(C(=O)c3cccn3C)C[C@H]2O)cc1`, the INHIBITION was found to be 32.8%. For `CCCn1ccnc1-c1cccc(NC(=O)[C@H]2CCC(=O)N2)c1`, the INHIBITION was determined as 24.3%. `COCC(=O)N1CCC(c2cncc(-c3cccc(F)c3)n2)CC1`: the INHIBITION was 8.72%. Regarding `CCCS(=O)(=O)N1C[C@@H](c2ccccc2)[C@@]2(CCNC2=O)C1`, the INHIBITION is recorded as 53.9%. Then `Cc1[nH]ncc1CCCNC(=O)Nc1ccc(S(C)(=O)=O)nc1`, with 22.6%; and `COc1cccc(CN2CCC(c3nnc(-c4cnc(C)cn4)o3)C2)c1` (stereo unspecified), with 29.3%. Then `CCc1nc(CNCC2CCCN2c2cccnn2)no1` (stereo unspecified), with 23.4%; and `N#CCCN(CC(F)(F)F)C(=O)c1cc(-n2cccn2)ccn1`, with -13.7%. Under `COc1ccc(NCc2c[nH]nc2-c2cccnc2)cc1` stands 56.8%.

As for `O=C(NCCc1cccs1)[C@H]1CO[C@H]2CCNC[C@H]2C1`, the INHIBITION turned out to be 39.8%. On to `Cc1ccsc1C(=O)N1CCCC(c2[nH]ncc2S(C)(=O)=O)C1` (stereo unspecified), for which the INHIBITION stood at 17.4%.

In the case of `COCc1ncn2c1CN(S(=O)(=O)c1ccc(C)cc1)CC2`, the INHIBITION was 80.3%.

Consider `CCCc1n[nH]c(C2CN(C(=O)CCc3cscn3)CCO2)n1` (stereo unspecified), for which the INHIBITION was 25.3%. As to `CCNC(=O)CC1CC2(CCN(C(C)=O)CC2)c2cc(F)ccc21` (stereo unspecified), the INHIBITION turned out to be 31.4%. Consider `O=C(CCc1nc(C2CC2)no1)c1ccccc1`, for which the INHIBITION was found to be -12.2%.
